Assay results published in a collection of fitness landscapes (doi:10.1016/j.celrep.2020.107928).
The full ranking holds about 81,000 sequences; the median of “one-hybrid fitness for binding parS DNA” is about -0.17, and the highest 2% start at about 0.51. Shown is part of a subset that was picked to be rich in the highest values.

B1: Caulobacter ParB omega fusion; a variant is named by its letters at X, in order, B8GW30 (parent)
chain: MESVVVGEPGMSEGRRGLGRGLSALLGEVDAAPAQAPGEQLGGSREAPIEILQRNPDQPRRTFREEDLEDLSNSIREKGVLQPILVRPSPDTAGEYQIVAGERAWRAAQRAGLKTVPIMVRELDDLAVLEIGIIENVQRADLNVLEEALSYKVLMEKFERTQENIAQTIGKSXSHVANXMRLLXLPDEVQSYLVSGELTAXHARAIAAAADPVALAKQIIEGGLSVRETEALARKAPNLSAGKSKGGRPPRVKDTDTQALESDLSSVLGLDVSIDHRGSTGTLTITYATLEQLDDLCNRLTRGI

Variants of: B1
Experiment: one-hybrid fitness for binding parS DNA (scaled: cognate 1, non-cognate 0); higher = stronger binding
Settings: with parS DNA site
In short: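 In E. coli USO, a HIS3 reporter with its site placed 19 bp from the promoter was used to select Caulobacter ParB variants randomised at four specificity codons. Growth lasted 48 hours at 37°C on histidine-free M9 containing 0.1 mM IPTG and 5 mM 3-AT. Fitness was taken as the log change in variant-to-wild-type read ratio from Illumina sequencing of pre- and post-selection plasmids, rescaled between the non-cognate and cognate sites.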

one-hybrid fitness for binding parS DNA, 0.777:
RHKS

one-hybrid fitness for binding parS DNA, 0.651:
RRTS

one-hybrid fitness for binding parS DNA, 0.619:
RCYA

one-hybrid fitness for binding parS DNA, 1.02:
RMQC
RIGG
RCDS

one-hybrid fitness for binding parS DNA, 0.875:
RMVT

one-hybrid fitness for binding parS DNA, 0.719:
RCNA

one-hybrid fitness for binding parS DNA, 0.425:
RWNA

one-hybrid fitness for binding parS DNA, 0.405:
RFTN

one-hybrid fitness for binding parS DNA, 0.86:
RLPS

one-hybrid fitness for binding parS DNA, 0.248:
RQIN

one-hybrid fitness for binding parS DNA, 0.927:
RHVS

one-hybrid fitness for binding parS DNA, 0.474:
RWRA

one-hybrid fitness for binding parS DNA, 0.707:
RSVT

one-hybrid fitness for binding parS DNA, 0.203:
RSNH

one-hybrid fitness for binding parS DNA, 0.951:
RHQC

one-hybrid fitness for binding parS DNA, 0.939:
RSDS

one-hybrid fitness for binding parS DNA, 0.708:
RRKG

one-hybrid fitness for binding parS DNA, 0.235:
RGDA

one-hybrid fitness for binding parS DNA, 0.616:
RRTC

one-hybrid fitness for binding parS DNA, 0.302:
RHVN

one-hybrid fitness for binding parS DNA, 0.994:
RCQC

one-hybrid fitness for binding parS DNA, 0.991:
RTTC

one-hybrid fitness for binding parS DNA, 0.243:
RNAM

one-hybrid fitness for binding parS DNA, 0.415:
RTTN

one-hybrid fitness for binding parS DNA, 0.695:
RRTN

one-hybrid fitness for binding parS DNA, 0.802:
RKKG

one-hybrid fitness for binding parS DNA, 0.998:
RLQC
RSGG

one-hybrid fitness for binding parS DNA, 0.874:
RSQT

one-hybrid fitness for binding parS DNA, ≤ 0.2:
DCPY
CRRI
RPQT
REQT
RSQK
RDQT
MKGT
PHAA
CNAG
SQES
CCPY
RKVF
RKKP
RKKD
NRVQ
PLNP
RSQQ
RKQQ
RIQQ
REQC
RHQP
RHQD
VCLS
NNQG
QKHV
RDQC
NRQC
RMQL
RMQF
RLQQ
RPQC
RRQR
NGPC
QQNS
IKKF
DIKG
YPGG
FNTL
LPNG
RPDA
RPRA
RPNA
RENA
YTPK
NRGR
WRHM
TEAW
HGTW
PNLY
DLLY
RDDA
RDRA
REDA
KFNA
CFAA
RNLW
NVSV
DDCG
KMYG
QRCI
APES
SERT
LITT
MNRC
DIAI
ACMT
YQQG
RSPA
DSYA
RHKP
RHVD
KQDV
HTPC
AALR
WLII
YSML
RMVR
RMKD
TDKS
CMDR
TNLK
RLPD
RLIP
IHED
PMWM
RFKD
NFVG
NFKG
LLAH
KLSS
YSYS
RRKF
RRVR
RRKK
RRVQ
LFLG
SWLK
PTSL
QPAA
FRES
PPSL
SYQW
NTNA
DTNA
WHYV
HFVM
QFAC
RPGG
RSGK
RDGG
RIGD
HLHN
EVNR
RCWR
NFVA
MAPR
YLCV
DLKG
TWYC
TAYD
PPTG
RQPD
RQPH
RQIH
LCRT
CNIR
TNIS
ASKM
RPNS
RSND
RPDS
RSDP
RSDH
RCNP
FIST
SDVE
QNER
HDLW
GHTP
IPGC
FIPR
LDNV
RSTQ
RITR
RTTQ
RMTP
RMTR
RETC
QHHF
PRIV
VMLC
DQKI
NPVG
FASY
GGAS
RKTP
RRTR
RDTC
NRTC
RPTC
RHTH
MMQL
GRRM
RHSV
AKSG
REHW
EAGS
KYAG
ELVS
SVCS
LPIR
GTYV
VEST
SGLP
RATP
NFTC
REFP
GDAW
RNFF
RNAK
RNFK
VNTS
NGQK
QLDA
AVCE
APET
RRTD
RRTQ
RRTH
RRTP
APDT
CSER
DLWS
MGLC
GWAG
KEHC
REVT
RDVT
RPVT
CVDQ
ITTC
LKCF
HKKY
RIPF
RIPR

one-hybrid fitness for binding parS DNA, 0.805:
RQIG

one-hybrid fitness for binding parS DNA, 0.442:
RIQY

one-hybrid fitness for binding parS DNA, 0.995:
RLGG

one-hybrid fitness for binding parS DNA, 0.246:
RIGH

one-hybrid fitness for binding parS DNA, 0.97:
RSTC

one-hybrid fitness for binding parS DNA, 0.443:
RITY

one-hybrid fitness for binding parS DNA, 0.63:
RRQC

one-hybrid fitness for binding parS DNA, 0.959:
RSNS

one-hybrid fitness for binding parS DNA, 0.227:
CLRH

one-hybrid fitness for binding parS DNA, 0.57:
RFNA

one-hybrid fitness for binding parS DNA, 0.793:
RKTC

one-hybrid fitness for binding parS DNA, 0.41:
RHTY

one-hybrid fitness for binding parS DNA, 0.225:
RGYA
RLPN

one-hybrid fitness for binding parS DNA, 0.496:
RGRA

one-hybrid fitness for binding parS DNA, 0.985:
RMTC

one-hybrid fitness for binding parS DNA, 0.391:
RMKM

one-hybrid fitness for binding parS DNA, 0.4:
RKQY

one-hybrid fitness for binding parS DNA, 0.495:
RLQY

one-hybrid fitness for binding parS DNA, 0.703:
RIPG

one-hybrid fitness for binding parS DNA, 0.46:
RFDA

one-hybrid fitness for binding parS DNA, 0.2:
REGG

one-hybrid fitness for binding parS DNA, 0.469:
RLGN

one-hybrid fitness for binding parS DNA, 0.958:
RSQC

one-hybrid fitness for binding parS DNA, 0.567:
RCDA

one-hybrid fitness for binding parS DNA, 0.686:
RNAT

one-hybrid fitness for binding parS DNA, 0.722:
RTNA

one-hybrid fitness for binding parS DNA, 0.908:
RCNS

one-hybrid fitness for binding parS DNA, 0.596:
RSNA

one-hybrid fitness for binding parS DNA, 0.26:
RFVN

one-hybrid fitness for binding parS DNA, 0.764:
RMKT

one-hybrid fitness for binding parS DNA, 0.29:
RWDA

one-hybrid fitness for binding parS DNA, 0.602:
RSYA

one-hybrid fitness for binding parS DNA, 0.942:
RKVG

one-hybrid fitness for binding parS DNA, 0.573:
RNFT

one-hybrid fitness for binding parS DNA, 0.982:
RATC

one-hybrid fitness for binding parS DNA, 0.843:
RCVT

one-hybrid fitness for binding parS DNA, 0.962:
RITC

one-hybrid fitness for binding parS DNA, 0.836:
RRVG

one-hybrid fitness for binding parS DNA, 0.796:
RCRA

one-hybrid fitness for binding parS DNA, 0.988:
RFKG

one-hybrid fitness for binding parS DNA, 0.515:
RSDA

one-hybrid fitness for binding parS DNA, 0.394:
RGNA

one-hybrid fitness for binding parS DNA, 0.43:
RLTN

one-hybrid fitness for binding parS DNA, 0.204:
RLGH
RCDP

one-hybrid fitness for binding parS DNA, 0.936:
RCQT

one-hybrid fitness for binding parS DNA, 0.554:
RTDA

one-hybrid fitness for binding parS DNA, 0.301:
RCYH

one-hybrid fitness for binding parS DNA, 0.77:
RFVG

one-hybrid fitness for binding parS DNA, 0.605:
RSRA

one-hybrid fitness for binding parS DNA, 0.336:
RKTN

one-hybrid fitness for binding parS DNA, 1.01:
RCGG

one-hybrid fitness for binding parS DNA, 0.259:
RMVF

one-hybrid fitness for binding parS DNA, 0.924:
RIIG

one-hybrid fitness for binding parS DNA, 0.365:
RHKN

one-hybrid fitness for binding parS DNA, 1:
RIQC
RLIS
RCTC
RLTC

one-hybrid fitness for binding parS DNA, 0.825:
RKQC

one-hybrid fitness for binding parS DNA, 0.346:
RLTM

one-hybrid fitness for binding parS DNA, 0.233:
RIIH

one-hybrid fitness for binding parS DNA, 0.398:
RIIY

one-hybrid fitness for binding parS DNA, 0.95:
RFTC

one-hybrid fitness for binding parS DNA, 0.38:
RLIN

one-hybrid fitness for binding parS DNA, 0.412:
RKVY

one-hybrid fitness for binding parS DNA, 0.514:
RQPG

one-hybrid fitness for binding parS DNA, 0.946:
RHTC

one-hybrid fitness for binding parS DNA, 0.436:
RATN
